Screening data (PubChem BioAssay)
T cruzi growth-1 – T. cruzi proliferation inhibition; T. cruzi beta-gal in NIH3T3, GalScreen luminescence, 90 h; inhibition, % at 8.34 µM; 5.9% of 77,000 active; AID 624255;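 active = mean inhibition above about 93%, with at least 55% of replicates each passing it, limit read from the data, passing the limit was not always enough; inconclusive = only one of those two conditions holds; inactive = neither condition holds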
Pf Dd2 growth – inhibitors of Plasmodium falciparum Dd2 growth. P. falciparum Dd2 growth, SYBR Green, 72 h; hits give low values. activity change, % at 10 µM. 2.3% of 94,000 active. AID 1159554; in the data active = activity change below about -80%; inconclusive = no clear call, values can overlap the other calls
C diff HTS – C. difficile growth inhibition | 0.25% of 86,000 active | Clostridium difficile clinical isolate growth, OD600, 24 h; hits give low values | AID 1259249 | growth activity, negative = inhibition, % at 16 µg/mL (by protocol);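 active = mean growth activity at or below -80% and every replicate also at or below -80%; inconclusive = mean at or below -80% but some replicate above -80%; inactive = mean growth activity above -80%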
T cruzi growth-2 – Trypanosoma cruzi proliferation inhibition | 72% of 5,600 active | inhibition, % at 8.35 µM | T. cruzi beta-gal in NIH3T3, GalScreen luminescence, 90 h | AID 651739 | shares compounds with T cruzi growth-1;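 active = mean replicate inhibition above about 95% and at least 55% of replicates individually reaching it, limit read from the data; inconclusive = only one of the two criteria is met; inactive = neither criterion is met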
T cruzi growth-3 – Trypanosoma cruzi proliferation inhibition; T. cruzi beta-gal in NIH3T3, GalScreen luminescence, 90 h; 21% of 5,600 active; inhibition, % at 2.09 µM; shares compounds with T cruzi growth-1; AID 651740;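 active = mean inhibition above about 95%, with at least 55% of replicates also reaching it, limit read from the data; inconclusive = meets just one of the two conditions; inactive = meets neither condition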
NIH3T3 tox – NIH/3T3 (mouse) viability loss. shares compounds with T cruzi growth-1. NIH/3T3 viability, CellTiter-Glo ATP luminescence, 90 h. cytotoxicity (signal decrease), % at 8.35 µM. 14% of 5,600 active. AID 651742;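 active = mean signal decrease across replicates above about 35% based on untreated-well scatter, with enough replicates individually passing, limit read from the data; inconclusive = no rule stated though some were filed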
3T3 cytotox 2 – cytotoxicity in mouse NIH/3T3 fibroblasts; AID 651744; 56% of 5,600 active; NIH/3T3 viability, CellTiter-Glo ATP luminescence, 90 h; inhibition, % at 24.9 µM; shares compounds with T cruzi growth-1;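 active = mean loss of cell viability signal at or above a set limit, and enough replicates individually reaching it; inconclusive = meets only the mean limit or only the replicate share; inactive = meets neither condition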
Of the large screens only hits and unclear results are named; the others gave an inactive call (follow-up assays come after a bar, where shown); ! = not active in a repeat. In the library only some 6.7% were active in any assay of this set; here they are far more common.

CN(C)C(=O)c1ccc(-c2ccc3c(c2)[C@H]2[C@H](CCN2C(=O)c2ccccc2F)[C@@H](CO)N3)cc1	none
O=C(NC1CCC1)[C@@H]1[C@@H](CO)[C@@H]2Cn3c(ccc(-c4ccccc4)c3=O)[C@@H]2N1CCc1ccccc1	none
COc1cccc(NC(=O)N(C)C[C@@H]2Oc3cc(-c4ccccc4F)ccc3S(=O)(=O)N([C@H](C)CO)C[C@@H]2C)c1	T cruzi growth-1 98 | T cruzi growth-2 111 | T cruzi growth-3 inactive | NIH3T3 tox inactive | 3T3 cytotox 2 50
COc1ccc(CN(C)C[C@@H]2Oc3ccc(NC(=O)CCCN(C)C)cc3C(=O)N([C@@H](C)CO)C[C@H]2C)cc1	none (no result: T cruzi growth-1)
C[C@@H]1CN([C@@H](C)CO)C(=O)Cc2cc(NS(=O)(=O)c3cn(C)cn3)ccc2O[C@H]1CN(C)C(=O)NC1CCCCC1	none
N#C[C@@H]1[C@@H](c2ccc(C3=CCCCC3)cc2)[C@H](CO)N1C(=O)c1ccccn1	none
C[C@H](CO)N1C[C@H](C)[C@@H](CN(C)Cc2cccnc2)Oc2cc(Br)ccc2S1(=O)=O	T cruzi growth-1 111 | T cruzi growth-2 inactive | T cruzi growth-3 inactive | NIH3T3 tox inactive | 3T3 cytotox 2 39
COc1ccc(S(=O)(=O)N2CC[C@@H]3[C@H]2c2cc(C#Cc4ccccc4OC)ccc2N[C@@H]3CO)cc1	T cruzi growth-1 107, Pf Dd2 growth -83 | T cruzi growth-2 106 | T cruzi growth-3 111 | NIH3T3 tox inactive | 3T3 cytotox 2 inactive
CC(C)COC(=O)N(C)C[C@@H]1OCc2cnnn2CCCC(=O)N([C@H](C)CO)C[C@H]1C	T cruzi growth-1 101! | T cruzi growth-2 inactive | T cruzi growth-3 inactive | NIH3T3 tox inactive | 3T3 cytotox 2 inactive
CCCN(C)C[C@@H]1Oc2cc(C#CC3CCCC3)ccc2S(=O)(=O)N([C@@H](C)CO)C[C@@H]1C	T cruzi growth-1 99 | T cruzi growth-2 113 | T cruzi growth-3 inactive | NIH3T3 tox inactive | 3T3 cytotox 2 104
CC(C)C(=O)Nc1ccc2c(c1)C(=O)N(C)[C@@H]1CC[C@H](CC(=O)NC3CCCC3)O[C@@H]1CO2	none
OC[C@@H]1[C@H](c2ccc(-c3ccccc3)cc2)[C@@H]2CN(CCC(F)(F)F)CCCCN12	T cruzi growth-1 104 | T cruzi growth-2 103 | T cruzi growth-3 inactive | NIH3T3 tox 58 | 3T3 cytotox 2 105
O=C(C[C@H]1CC[C@H](NC(=O)c2ccncc2)[C@H](CO)O1)NCC1CCCCC1	none (no result: C diff HTS)
COc1cccc(NC(=O)N(C)C[C@H]2Oc3cc(C#CC4(O)CCCC4)ccc3S(=O)(=O)N([C@H](C)CO)C[C@H]2C)c1	none (no result: T cruzi growth-1)
Cc1ccc(S(=O)(=O)NCC[C@@H]2CC[C@H](NC(=O)C3CCOCC3)[C@@H](CO)O2)cc1	none
CN1[C@H](C(=O)NCc2ccccn2)[C@@H](CO)[C@@H]2Cn3c(ccc(-c4cccc(F)c4)c3=O)[C@@H]21	T cruzi growth-1 111 (no result: Pf Dd2 growth) | T cruzi growth-2 inactive | T cruzi growth-3 inactive | NIH3T3 tox inactive | 3T3 cytotox 2 inactive
O=C(C[C@@H]1C[C@@H]2c3cc(NC(=O)c4ccc5c(c4)OCO5)ccc3O[C@@H]2[C@H](CO)O1)NCc1ccc(Oc2ccccc2)cc1	none
C[C@H]1CN([C@@H](C)CO)C(=O)c2cc(N(C)C)ccc2O[C@@H]1CN(C)Cc1ccc(C(=O)Nc2ccccc2N)cc1	none
COc1ccc(NC(=O)Nc2ccc3c(c2)[C@@H]2C[C@H](CC(=O)NCCc4ccccc4)O[C@H](CO)[C@@H]2O3)cc1	T cruzi growth-1 159 | T cruzi growth-2 105 | T cruzi growth-3 101 | NIH3T3 tox inactive | 3T3 cytotox 2 inactive
COc1ccccc1-c1cn(CC[C@H]2CC[C@@H](NC(=O)C3CCC3)[C@H](CO)O2)nn1	none (no result: T cruzi growth-1)
OC[C@H]1[C@H](c2ccc(C#CC3(O)CCCC3)cc2)[C@@H]2CN(Cc3ccncc3)CCCCN12	none
Cc1ccc(-c2ccc3c(c2)O[C@H](CN(C)C(=O)C2CCC2)[C@@H](C)CN([C@@H](C)CO)S3(=O)=O)cc1	none
O=C(O)C[C@H]1C[C@H]2c3cc(NC(=O)Nc4ccc(F)cc4)ccc3O[C@H]2[C@H](CO)O1	none
CC(C)CC#Cc1ccc2c(c1)O[C@@H](CN(C)C(=O)C1CCCCC1)[C@@H](C)CN([C@@H](C)CO)S2(=O)=O	T cruzi growth-1 112.7 | T cruzi growth-2 inconclusive | T cruzi growth-3 inconclusive | NIH3T3 tox inactive | 3T3 cytotox 2 105.4
CCC(=O)NC[C@@H]1[C@@H](c2ccccc2)[C@@H](CO)N1C(=O)C1CC1	none
O=C([C@H]1[C@H](CO)[C@H]2Cn3c(cccc3=O)[C@H]2N1Cc1ccccc1Cl)N1CCOCC1	none
C[C@@H]1CN([C@H](C)CO)C(=O)c2cc(NS(C)(=O)=O)ccc2O[C@H]1CN(C)C(=O)Nc1ccc2c(c1)OCO2	none (no result: C diff HTS)
C[C@@H]1CN([C@@H](C)CO)C(=O)c2cc(C#Cc3ccccc3F)cnc2O[C@H]1CN(C)S(=O)(=O)c1ccccc1	T cruzi growth-1 121 | T cruzi growth-2 110 | T cruzi growth-3 inactive | NIH3T3 tox inactive | 3T3 cytotox 2 25
C[C@@H]1CN([C@H](C)CO)C(=O)c2cccc(NC(=O)Nc3ccc4c(c3)OCO4)c2O[C@@H]1CN(C)C(=O)Nc1ccc(F)cc1	none
CN1CCN(C(=O)C[C@H]2C=C[C@H](NC(=O)Cc3ccccn3)[C@H](CO)O2)CC1	none (no result: C diff HTS)
C[C@H](CO)N1C[C@H](C)[C@@H](CN(C)C(=O)Nc2ccc3c(c2)OCO3)OCCCC[C@H](C)Oc2ccc(NC(=O)Nc3ccc(C(F)(F)F)cc3)cc2C1=O	none
N#C[C@H]1[C@H](c2ccc(C#Cc3ccc(F)cc3)cc2)[C@H](CO)N1C(=O)Cc1ccncc1	T cruzi growth-1 inconclusive | T cruzi growth-2 inactive | T cruzi growth-3 inactive | NIH3T3 tox inactive | 3T3 cytotox 2 inconclusive
N#C[C@H]1[C@@H](c2ccccc2)[C@@H](CO)N1S(=O)(=O)c1ccc(-c2ccccc2)cc1	T cruzi growth-1 96 | T cruzi growth-2 102 | T cruzi growth-3 inactive | NIH3T3 tox inactive | 3T3 cytotox 2 inactive
CN(C)C(=O)[C@H]1[C@H](CO)[C@H]2Cn3c(ccc(C4=CCCCC4)c3=O)[C@H]2N1Cc1ccccn1	T cruzi growth-1 active (no result: Pf Dd2 growth) | T cruzi growth-2 inactive | T cruzi growth-3 inactive | NIH3T3 tox inactive | 3T3 cytotox 2 inactive
CO[C@H]1CN(C)C(=O)c2cc(NC(=O)c3cc(C)on3)ccc2OC[C@H](C)N(C(=O)C2CC2)C[C@@H]1C	none
C[C@H](CO)N1C[C@H](C)[C@@H](CN(C)C(=O)C2CC2)Oc2ncc(C3=CCCC3)cc2C1=O	none (no result: C diff HTS)
CO[C@@H]1CN(C)C(=O)c2cc(NC(=O)C3CCCC3)ccc2OC[C@@H](C)N(S(=O)(=O)c2ccc(Cl)cc2)C[C@H]1C	none (no result: C diff HTS)
CC(C)CC#Cc1ccc2c(c1)O[C@H](CN(C)C(=O)Cc1ccncc1)[C@H](C)CN([C@@H](C)CO)S2(=O)=O	T cruzi growth-1 101 | T cruzi growth-2 101 | T cruzi growth-3 inactive | NIH3T3 tox inactive | 3T3 cytotox 2 inactive
